# A selection: hits, their analogues and other compounds. The true share with any hit is near 19%.
# IL-1B inflam inh – blocks inflammasome-driven IL-1 beta release | THP-1 LPS/ATP IL-1B secretion, AlphaLISA, 16 h; active compounds read low | activity change, % at 57.5 µM | actives 4.7% (n = 360,000) | AID 743279; in the data active = activity change below about -50%; inconclusive = mostly about -30% to -49%
#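 Secreted IL-1B measured by AlphaLISA bead assay after 16 h compound exposure of THP-1 cells; compounds (final up to 57.5 uM) added 1 h before LPS (250 ng/mL) and ATP (1.25 mM) stimulation; lower signal means less secretion.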
# HT1080-NT tox – kills 2HG-producing HT-1080-NT fibrosarcoma cells | HT-1080-NT fibrosarcoma viability, CellTiter-Glo ATP luminescence, 48 h | Potency, µM (doses to about 46.1 µM), for the others: top-dose activity, negative = less viability, usual class: cytotoxic | actives 1.6% (n = 360,000) | AID 686970;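 also: NT is the 2HG producing partner of a matched IDH1 knockdown line; potency is read from the fitted curve at half-maximal effect; 0% = DMSO-treated cells and -100% = media-only wells without cells; nearly all actives have a fitted effect of over 55% in size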
#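 Fibrosarcoma NT cells, 750 per well in 5% FBS RPMI, were exposed to compound for 48 hours. Viability: CellTiter-Glo luminescence.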
# DT40 TDP1 CPT – growth inhibition of DT40 Tdp1-/-;hTDP1 cells with camptothecin (screen for TDP1 inhibitors). Potency, µM (top dose mostly 46.2 µM), without a hit: top-dose activity change, negative = growth inhibition, usual class: inhibitors. actives 12% (n = 420,000). chicken DT40 Tdp1-/-;hTDP1 cells + 20 nM CPT, ATP luminescence, 48 h; also: potency is read from the fitted curve at half-maximal effect; nearly all actives have a fitted effect of over 55% in size
#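 Cell growth measured by CellTiter-Glo luminescence after a minimum 48 h, 37 C compound exposure with 20 nM CPT in Tdp1-knockout DT40 cells stably expressing hTDP1, seeded 400/well; qHTS titration format.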
# ELG1 DNA repair – blocks ELG1-dependent DNA repair in HEK293T cells. HEK293T ELG1-luciferase reporter, luminescence, 16 h; DNA damage induced by 5-fluorouridine. Potency, µM (top dose mostly 46.1 µM), for inactives: at the highest dose activity change, negative = inhibition, hits mostly inhibitors. actives 2.3% (n = 330,000). AID 504467; also: potency is read from the fitted curve at half-maximal effect; nearly all actives have a fitted effect of over 55% in size
#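 HEK293T cells expressing luciferase-tagged ELG1 (2,000/well) received 5-Fluorouridine plus compound or DMSO for 16 hr at 37 °C. Luciferase was read by ONE-Glo luminescence after 30 min at room temperature.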
# HT1080 IDH1KD tx – HT-1080 IDH1 knockdown cell toxicity (counter line). AID 686971. actives 2% (n = 360,000). Potency, µM (doses to about 46.1 µM), inactives show at the top dose activity, negative = toxicity, hits mostly cytotoxic. HT-1080 IDH1 knockdown viability, ATP luminescence, 48 h;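 also: potency is read from the fitted curve at half-maximal effect; 0% = DMSO wells and -100% = cell-free medium wells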
#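 After a 2 h attachment period, IDH1KD HT-1080 cells took pin-transferred compound for 48 h at 37 °C; ATP-based luminescence after 10 min room-temperature reagent incubation reported viability.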
# DT40 TDP1 no CPT – qHTS for Inhibitors of human tyrosyl-DNA phosphodiesterase 1 (TDP1): qHTS in cells in absence of CPT. DT40 Tdp1-/- hTDP1 cells, no CPT, ATP luminescence, 48 h. Potency, µM (series often up to 46.2 µM), inactives show at the top dose activity change, negative = growth inhibition, hits mostly inhibitors. actives 15% (n = 420,000). AID 686978, 2013; also: potency is read from the fitted curve at half-maximal effect; nearly all actives have a fitted effect of over 55% in size
#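 Seeded 400 DT40-hTDP1 cells/well (vehicle DMSO, no 20 nM CPT); pinned compounds; ≥48 hr at 37 °C; CellTiter-Glo luminescence as viability measure.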
# * marks the source's active call; other numbers are inactive results; ? = inconclusive; . = no result shown; ! = not confirmed by another sample; [ ] = dose if it differs, or a comment. Unless noted, calls follow the shape of the dose curve; as a rule, active = well fitted curve in the direction sought with a large enough effect; inconclusive = small, poorly fitted or top-dose-only effect, or another doubt; inactive = no such curve, though single readings can be large; an effect the other way counts as inactive or inconclusive. Unless noted, % is scaled to controls: 0 for no effect and ±100 for the full control effect.
SMILES,IL-1B inflam inh,HT1080-NT tox,DT40 TDP1 CPT,ELG1 DNA repair,HT1080 IDH1KD tx,DT40 TDP1 no CPT
CCc1c(C)nc2cc(-c3cccc(Br)c3)[nH]n2c1=O,27.8,1.9%,4.61µM*,?,-3.7%,1.46µM*
Cc1cc(C)n2c(NC3CCCCC3)c(-c3ccc(F)cc3)nc2n1,22.3,-0.6%,?,.,7.8%,?
Cc1cccc([C@@H]2CN(C)CCc3c2cc(O)c(O)c3Cl)c1,.,.,-66.3%,.,.,?
CCCCn1c(N)c(N(CC(C)C)C(=O)CSc2ccccc2C)c(=O)[nH]c1=O,2.1,3.8%,-0.7%,12.4%,1.8%,-3.3%
CC1CCN(c2cc(N3CCN(C(=O)c4ccc(F)c(F)c4)CC3)c([N+](=O)[O-])cc2F)CC1,-25.8,-2.2%,?,-18.2%,2.8%,23.1µM*
Cc1ccc(NC(=O)NNC(=O)c2cccs2)cc1,-7.2,7.9%,-16.3%,?,4.2%,-1.0%
OCCN(CCO)CC(O)COc1ccc(C23CC4CC(CC(C4)C2)C3)cc1 (stereo unspecified),?,-7.5%,7.31µM*,-4.7%,3.9%,7.31µM*
CC(=O)Nc1nc(-c2ccc([N+](=O)[O-])cc2)cs1,-13.5,-12.9%,?,3.5%,-6.0%,?
O=C(CN(C(=O)c1csnn1)c1cccc(F)c1)NCc1ccc2c(c1)OCO2,-1.0,-4.9%,-4.4%,8.6%,-6.1%,-21.0%
S=c1[nH]nc(-c2ccco2)n1/N=C/C(Cl)=C/c1ccccc1,?,?,?,?,?,14.6µM*
CCOc1ccc(/C=N/Nc2ccc(Cl)nn2)c(O)c1,66.6,-16.7%,1.16µM*,0.0%,-0.1%,0.581µM*
COC(=O)c1cc2sc(Cl)cc2n1CC(=O)Nc1cccc(SC)c1,-6.8,0.0%,-28.8%,?,-22.6%,-27.1%
COc1ccc(C(=O)/C=C/c2cn(CC(O)CN(CC(C)C)CC(C)C)c3ccccc23)cc1 (stereo unspecified),.,.,14.6µM*,.,.,16.4µM*
CCOC(=O)C1CCN(C(=O)c2ccc3c(=O)n4nc(Nc5cc(C)ccc5C)sc4nc3c2)CC1,33.2,-20.7%,9.2µM*,?,-19.1%,18.4µM*
O=C(COc1ccc(F)cc1)Nc1nc(-c2cccnc2)cs1,6.3,9.6%,?,.,4.3%,?
CCOc1ccccc1CN1CCC(CO)(CCOc2ccccc2)CC1,-73.3*,-15.2%,4.7%,8.8%,-24.8%,-1.9%
COc1ccccc1N1CCN(C(=O)c2ccc3c(c2)CCN3S(=O)(=O)c2ccccc2)CC1,?,-12.3%,8.2µM*,?,-27.9%,2.91µM*
CCCCCCNC(=O)CC(c1ccccc1)c1cc(Br)ccc1O (stereo unspecified),?,?,?,?,?,25.9µM*
CCO[C@@H]1OC(C(=O)N2CCN(Cc3ccccc3)CC2)=C[C@H](C)[C@H]1CCCO,-4.7,6.5%,-7.9%,2.4%,16.6%,-11.9%
Fc1ccc(C(CCNCc2ccccn2)c2ccc(Cl)cc2)cc1 (stereo unspecified),-89.6*,18.4µM*,?,-11.1%,20.6µM*,18.4µM*
COc1cc(NC(=O)c2cccs2)c(OC)cc1NC(=O)Nc1ccc(F)cc1,-15.5,5.6%,?,-22.8%,?,23.1µM*
Cc1ccc(C(=O)N2CCN(c3ccccc3Cl)CC2)cc1[N+](=O)[O-],-9.8,-1.9%,29.1µM*,?,3.0%,?
CC1=C(/C=C/C(C)=C/C=C/C(C)=C\C(=O)O)C(C)(C)CCC1,17.5,-0.2%,?,.,-17.1%,23.1µM*!
CC(C)(C)C(=O)c1c(N)[nH]c(C(=O)c2ccccc2)c1-c1cc2ccccc2nc1Cl,4.5,17.8%,-2.5%,.,26.5%,?
COc1ccc(C(=O)CSc2nccn2C)c(OC)c1,-0.7,24.8%,4.8%,?,7.0%,8.7%
